From PubChem
NOMO-1 viab: STK33 inhibitor candidate reducing NOMO-1 cell viability; NOMO-1 AML viability, CellTiter-Glo luminescence, 72 h; inhibition, % (test concentration not listed); hit rate 7.5% among 37,000; AID 2330; in the data active = inhibition above about 80%; inconclusive = no clear call, values can overlap the other calls
MITF inh: inhibitors of MITF | TRPM1 promoter luciferase, luminescence, 24 h | inhibition, % (concentration not given with the values) | hit rate 0.28% among 37,000 | AID 2240; in the data active = inhibition above about 85%; inconclusive = no clear call, values can overlap the other calls; inactive = below about 68%;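 note: human melanocyte line stably carrying TRPM1 promoter luciferase reporter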
Hedgehog inh: Sonic Hedgehog pathway inhibition; Shh-LIGHT2 Gli-luciferase reporter, 30 h; inhibition, % (test concentration not listed); hit rate 2.1% among 22,000; AID 2313;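 active = mean inhibition across valid replicates above about 65%, limit read from the data; inconclusive = mean under the limit, yet half or more replicates past it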;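 note: pathway switched on by Shh-conditioned medium diluted 1 in 25 in low serum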
A number is an active result; i = inactive; ? = inconclusive; nt = no result shown. Only some compounds are listed: those with a hit (about 8.1% of all), similar ones and a draw of the others.

SMILES	NOMO-1 viab	MITF inh	Hedgehog inh
Cc1ccc(NC(=O)CC2Sc3ccc(C(F)(F)F)cc3NC2=O)c([N+](=O)[O-])c1 (stereo not given)	i	i	nt
C[C@H]1CN([C@@H](C)CO)C(=O)Cc2cc(NC(=O)Nc3cccc4ccccc34)ccc2O[C@@H]1CN(C)Cc1ccc(Cl)c(Cl)c1	108.3	i	i
COC(=O)C1c2c(oc3cc(CO)cc(O)c3c2=O)C=CC1O (stereo not given)	107	i	i
CCCCC(=O)N1c2ccccc2C(Nc2ccccc2)CC1C (stereo not given)	i	i	i
Cc1c(Br)c([N+](=O)[O-])nn1CC(=O)Nc1cccnc1	i	i	nt
Cc1cc(C)c(C#N)c(SCCS(=O)(=O)c2nc3ccccc3s2)n1	128.2	i	nt
COc1ccc(C)cc1N(CC(=O)Nc1ccc(I)cc1)S(C)(=O)=O	i	i	nt
COc1ccc(NC(=O)Nc2ccc3c(c2)CC(=O)N([C@@H](C)CO)C[C@H](C)[C@@H](CN(C)S(=O)(=O)c2ccc(C)cc2)O3)cc1	i	i	nt
COc1ccc(S(=O)(=O)Nc2ccc3c(c2)CC(=O)N([C@H](C)CO)C[C@@H](C)[C@H](CN(C)Cc2ccc(C(F)(F)F)cc2)O3)cc1	?	i	i
CCOC(=O)CSc1c(-c2cccs2)[nH]c2ccccc12	139	i	i
O=C(Nc1ccc(-c2ccccc2)cc1)C1CC1c1ccccc1 (stereo not given)	i	i	i
C[C@H]1CN([C@@H](C)CO)C(=O)Cc2cc(NC(=O)CCC(F)(F)F)ccc2O[C@H]1CN(C)Cc1ccc(-c2ccccc2)cc1	i	i	i
C[C@H](CO)N1C[C@H](C)[C@H](CN(C)Cc2ccc(C(F)(F)F)cc2)Oc2c(NC(=O)CCCCCC(=O)Nc3ccccc3N)cccc2C1=O	115	i	nt
CCCNC(=O)[C@H]1O[C@@H]1C(=O)N[C@H](C(=O)N1CCC[C@H]1C(=O)OC)C(C)CC (stereo not given in full)	141	i	i
COc1ccccc1N(CC(=O)Nc1cccc([N+](=O)[O-])c1C)S(C)(=O)=O	i	i	nt
C[C@@H]1CN([C@@H](C)CO)C(=O)c2cc(NC(=O)CCC(F)(F)F)ccc2O[C@@H]1CN(C)Cc1ccc(-c2ccccc2)cc1	i	i	nt
CCCC1=NN(C(=O)/C=C/c2cccs2)C(=O)C1Cc1c(F)cccc1Cl (stereo not given)	i	i	nt
C[C@H]1CN([C@@H](C)CO)C(=O)Cc2cc(NC(=O)CCCCCC(=O)Nc3ccccc3N)ccc2O[C@@H]1CN(C)Cc1ccc2c(c1)OCO2	i	i	nt
CCC(C)NC(=O)c1ccc(N(CC)CC)cc1 (stereo not given)	i	i	i
Nc1ncnc(NCc2cccnc2)c1[N+](=O)[O-]	i	i	nt
CCOc1ccccc1NC(=O)CSc1nc2ccccc2c(=O)n1-c1ccc(Cl)cc1	i	i	nt
C[C@H](CO)N1C[C@H](C)[C@H](CN(C)C(=O)Nc2cccc3ccccc23)Oc2ccc(NC(=O)Cc3cn(C)c4ccccc34)cc2C1=O	88	i	i
CCOC(=O)Cc1c(SC)c2ccccc2n1C	i	i	i
C[C@@H]1CCCCO[C@@H](CN(C)Cc2ccc(C(=O)Nc3ccccc3N)cc2)[C@@H](C)CN([C@H](C)CO)C(=O)c2cc(NC(=O)CCC(F)(F)F)ccc2O1	127.2	i	nt
C[C@@H]1CN([C@@H](C)CO)C(=O)c2cccc(NC(=O)c3nc4ccccc4s3)c2O[C@H]1CN(C)Cc1ccc(Cl)c(Cl)c1	i	i	i
SMILES	NOMO-1 viab	MITF inh	Hedgehog inh
O=C(/C=C/c1ccccc1)c1ccc(O)cc1	105.5	i	i
Cc1ccc(NC(=O)COc2ccc(Br)cc2Cl)c([N+](=O)[O-])c1	i	i	nt
C[C@H](CO)N1C[C@H](C)[C@@H](CN(C)CC2CCCCC2)Oc2c(NC(=O)c3nc4ccccc4s3)cccc2C1=O	108	i	i
C[C@@H]1CN([C@H](C)CO)C(=O)c2cccc(NC(=O)Nc3ccc(F)cc3)c2O[C@@H]1CN(C)C(=O)Nc1cccc2ccccc12	i	i	i
Cc1cccc(C)c1Nc1nc2c(C)cc(C)c(C)c2s1	i	i	i
C[C@@H]1CCCCO[C@@H](CN(C)C(=O)Nc2ccc(C(F)(F)F)cc2)[C@@H](C)CN([C@H](C)CO)C(=O)c2cc(NS(=O)(=O)c3cccs3)ccc2O1	114	i	83
CS(=O)(=O)N(CC(=O)Nc1ccc(F)c(Cl)c1)Cc1ccccc1	i	i	nt
CC1=C(CCC2=CC(=O)OC2O)[C@@]2(C)CCC[C@]3(C)C(=O)OC(C1=O)[C@@H]32 (stereo not given in full)	i	i	i
